# Tests used:
# Assay in all cases: difference in mean normalized H2B-mRuby nuclear fluorescence intensity relative to DMSO control (normalized intensity difference (DMSO = 0)); higher = stronger increase in transgene reporter fluorescence
# Conditions in all cases: 24 h
# H1299 = system: H1299
# Summary of the method: (§1)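 What the table gives is the change in mean per-nucleus normalized H2B-mRuby intensity against DMSO-treated cells. It was measured in H2B-mRuby2-expressing cancer cell lines after 24 h of drug treatment at equal DMSO, imaged unstained on a Leica DMI8 at 541–551 nm excitation and 565–605 nm emission over about 3 repeats of 4 fields each.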
# LN-18 = system: LN-18
# Summary of the method: as §1
# SK-OV-3 = system: SK-OV-3
# Summary of the method: as §1
smiles,measurement,setting,value
O=C(Nc1ccc2[nH]nc(-c3ccncc3)c2c1)[C@@H]1CCN(CC(=O)N2CCN(c3ccc(-c4ncccn4)cc3)CC2)C1 (concentration unit: uM),difference,H1299; concentration: 0.05,-0.0926
same,difference,H1299; concentration: 0.1,-0.0835
same,difference,H1299; concentration: 0.25,-0.13
same,difference,H1299; concentration: 1,-0.131
same,difference,H1299; concentration: 5,-0.0355
COc1cc(Nc2c(C#N)cnc3cc(OCCCN4CCN(C)CC4)c(OC)cc23)c(Cl)cc1Cl (concentration unit: uM),difference,H1299; concentration: 0.25,-0.202
same,difference,H1299; concentration: 1,-0.134
same,difference,H1299; concentration: 2.5,-0.0971
same,difference,H1299; concentration: 5,-0.166
same,difference,H1299; concentration: 20,-0.0502
CC(=O)c1c(C)c2cnc(Nc3ccc(N4CCNCC4)cn3)nc2n(C2CCCC2)c1=O (concentration unit: uM),difference,H1299; concentration: 0.1,-0.156
same,difference,H1299; concentration: 0.5,-0.266
same,difference,H1299; concentration: 1,-0.19
same,difference,H1299; concentration: 5,-0.0957
same,difference,H1299; concentration: 10,-0.0594
COc1cccc2c1C(=O)c1c(O)c3c(c(O)c1C2=O)C[C@@](O)(C(=O)CO)C[C@@H]3O[C@H]1C[C@H](N)[C@H](O)[C@H](C)O1 (concentration unit: nM),difference,H1299; concentration: 25,0.0124
same,difference,H1299; concentration: 100,0.112
same,difference,H1299; concentration: 250,0.0484
same,difference,H1299; concentration: 1000,0.0826
same,difference,H1299; concentration: 2500,0.218
same,difference,LN-18; concentration: 25,-0.017
same,difference,LN-18; concentration: 100,-0.0175
same,difference,LN-18; concentration: 250,0.0434
same,difference,LN-18; concentration: 1000,0.361
same,difference,LN-18; concentration: 2500,0.899
same,difference,SK-OV-3; concentration: 25,-0.00185
same,difference,SK-OV-3; concentration: 100,0.13
same,difference,SK-OV-3; concentration: 250,0.133
same,difference,SK-OV-3; concentration: 1000,0.252
same,difference,SK-OV-3; concentration: 2500,0.93
CC[C@]1(O)C[C@H]2CN(CCc3c([nH]c4ccccc34)[C@@](C(=O)OC)(c3cc4c(cc3OC)N(C=O)[C@H]3[C@@](O)(C(=O)OC)[C@H](OC(C)=O)[C@]5(CC)C=CCN6CC[C@]43[C@@H]65)C2)C1 (concentration unit: nM),difference,H1299; concentration: 2.5,-0.165
same,difference,H1299; concentration: 10,-0.0783
same,difference,H1299; concentration: 25,-0.00792
same,difference,H1299; concentration: 100,-0.00267
same,difference,H1299; concentration: 250,-0.0899
C[C@@H](Oc1cc(-c2cnn(C3CCNCC3)c2)cnc1N)c1c(Cl)ccc(F)c1Cl (concentration unit: uM),difference,H1299; concentration: 0.25,0.0337
same,difference,H1299; concentration: 1,-0.111
same,difference,H1299; concentration: 2.5,-0.0387
same,difference,H1299; concentration: 5,0.194
same,difference,H1299; concentration: 10,0.228
COC1=C2C[C@@H](C)C[C@H](OC)[C@H](O)[C@@H](C)/C=C(\C)[C@H](OC(N)=O)[C@@H](OC)/C=C\C=C(/C)C(=O)NC(=CC1=O)C2=O (concentration unit: nM),difference,H1299; concentration: 5,-0.0197
same,difference,H1299; concentration: 25,0.305
same,difference,H1299; concentration: 50,0.532
same,difference,H1299; concentration: 100,0.567
same,difference,H1299; concentration: 500,0.435
N#CC[C@H](C1CCCC1)n1cc(-c2ncnc3[nH]ccc23)cn1 (concentration unit: uM),difference,H1299; concentration: 1,0.0876
same,difference,H1299; concentration: 2.5,-0.0462
same,difference,H1299; concentration: 5,-0.0185
same,difference,H1299; concentration: 10,-0.0963
same,difference,H1299; concentration: 25,0.115
COc1cc([C@@H]2c3cc4c(cc3[C@@H](O[C@@H]3O[C@@H]5CO[C@@H](C)O[C@H]5[C@H](O)[C@H]3O)[C@H]3COC(=O)[C@H]23)OCO4)cc(OC)c1O (concentration unit: uM),difference,LN-18; concentration: 1,0.0338
same,difference,LN-18; concentration: 2.5,0.04
same,difference,LN-18; concentration: 5,0.0489
same,difference,LN-18; concentration: 10,0.0688
same,difference,LN-18; concentration: 20,0.0487
same,difference,SK-OV-3; concentration: 1,0.0528
same,difference,SK-OV-3; concentration: 2.5,0.00327
same,difference,SK-OV-3; concentration: 5,0.00917
same,difference,SK-OV-3; concentration: 10,0.159
same,difference,SK-OV-3; concentration: 20,0.266

# — the supplement of paper PMC11026393
